# Source: PubChem (Johns Hopkins Ion Channel Center)
# An excerpt weighted towards active compounds, which were near 2.3% of everything screened.
# CHT allo act: allosterically activates the human high affinity choline transporter; B-score at 10 µM; Q9GZV3; 310,000 tested, 0.49% active; CHT-expressing cells, membrane potential dye, choline EC20; stronger effect = higher value; LV-AA mutant CHT in HEK293 cells; AID 488977;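 active = initial fluorescence not abnormally high and integrated response B-score, plate-corrected, over 3 SD above library mean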
# TMEM16A act: activates or potentiates the mouse TMEM16A chloride channel; 340,000 tested, 0.3% active; AID 623877; B-score at 10 µM; Q8BHY3; HEK293 TMEM16A/YFP-H148Q/I152L, iodide quench fluorescence; stronger effect = lower value;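 active = fluorescence-ratio B-score plate-corrected deviation score at least 3 library SD below zero, with starting fluorescence score within 5 deviations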;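 also: channel opened by trigger with iodide after compound preincubation; score built on the fluorescence ratio of max minus min over baseline; more negative score means more quench and so TMEM16A activation or potentiation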
# Target sequence (Q8BHY3 whole entry, looked up): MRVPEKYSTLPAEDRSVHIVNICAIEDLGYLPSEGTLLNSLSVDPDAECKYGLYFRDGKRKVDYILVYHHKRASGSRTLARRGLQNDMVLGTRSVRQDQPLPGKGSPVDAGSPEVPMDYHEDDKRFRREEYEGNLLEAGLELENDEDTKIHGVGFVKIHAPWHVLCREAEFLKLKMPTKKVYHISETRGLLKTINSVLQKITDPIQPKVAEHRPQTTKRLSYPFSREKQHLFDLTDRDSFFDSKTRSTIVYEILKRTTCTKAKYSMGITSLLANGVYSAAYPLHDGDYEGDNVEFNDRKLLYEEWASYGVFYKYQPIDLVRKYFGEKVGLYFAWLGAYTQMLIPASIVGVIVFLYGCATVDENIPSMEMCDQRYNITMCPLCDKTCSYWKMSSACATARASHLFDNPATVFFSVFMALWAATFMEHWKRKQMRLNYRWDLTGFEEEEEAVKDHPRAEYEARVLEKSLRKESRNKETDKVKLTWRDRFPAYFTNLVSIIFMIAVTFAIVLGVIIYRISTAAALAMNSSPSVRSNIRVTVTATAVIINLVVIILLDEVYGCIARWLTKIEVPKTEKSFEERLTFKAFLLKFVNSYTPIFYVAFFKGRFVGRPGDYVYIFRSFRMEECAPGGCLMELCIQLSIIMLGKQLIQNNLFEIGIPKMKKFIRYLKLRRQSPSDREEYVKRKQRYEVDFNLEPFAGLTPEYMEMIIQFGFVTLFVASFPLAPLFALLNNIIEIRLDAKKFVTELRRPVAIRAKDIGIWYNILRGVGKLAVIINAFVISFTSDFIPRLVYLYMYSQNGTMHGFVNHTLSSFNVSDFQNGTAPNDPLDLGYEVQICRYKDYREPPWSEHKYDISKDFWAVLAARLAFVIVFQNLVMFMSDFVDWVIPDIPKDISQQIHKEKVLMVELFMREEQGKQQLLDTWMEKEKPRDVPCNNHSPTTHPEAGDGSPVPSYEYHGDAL
# ANO1 block: inhibitors of mouse TMEM16A calcium-activated chloride channel; HEK293 TMEM16A/YFP iodide influx fluorescence, ionomycin; normalized B-score (activity score, 25-100; higher = stronger inhibition) at 10 µM; 310,000 tested, 1.2% active;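 active = ratio plate-corrected score three or more library SD toward inhibition, starting fluorescence score within five deviations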;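 also: score derived from kinetic fluorescence span divided by baseline fluorescence per well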
# CHT block: inhibits the human high affinity choline transporter; CHT-expressing cells, membrane potential dye, choline response; stronger effect = lower value; B-score at 10 µM; 310,000 tested, 0.86% active; AID 488975;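 active = B-score over 3 SD under the library average, and starting fluorescence ratio not unusually high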;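 also: choline stimulus applied at its EC90 after an EC20 pre-addition; B-score computed on integrated fluorescence ratio after choline addition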
# CHT inh conf: confirmation of human choline transporter CHT inhibitors; shares compounds with CHT block; CHT-expressing cells, choline membrane potential dye; LV-to-AA substituted CHT, HEK293 cells; CHT activity remaining % of control (stronger effect = lower value), % at 10 µM; 2,400 tested, 70% active; AID 493221;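 active = choline transporter activity left, mean of duplicates at 10 µM, below buffer-only control mean minus 3 SD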;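 also: depolarization triggered by choline at its EC90 following an EC20 pre-addition; 0% = hemicholinium-3 full block and 100% = buffer-only control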
# HEK293 CHT ctr: counter-screen for CHT inhibitors: effect in parental HEK293 cells; membrane potential dye, choline response; active = decrease or increase beyond buffer ±3SD; 2,400 tested, 4% active; membrane potential ratio readout (active if shifted either direction beyond buffer ±3SD; no single direction) at 10 µM; shares compounds with CHT block;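 also: parental cells lack the transporter so any hit is non-specific; ratio is peak minus trough fluorescence over baseline after EC90 choline challenge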
# TMEM16A reconf: re-confirmation of mouse TMEM16A chloride channel inhibitors | 2,300 tested, 39% active | HEK293 TMEM16A/YFP-H148Q, iodide quench fluorescence; ionomycin added to raise cell calcium | inhibition, % at 10 µM | shares compounds with ANO1 block;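 active = mean duplicate percent inhibition, scaled so buffer wells are 0 and the reference blocker 100, over three buffer SD above buffer mean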
# HEK293 Ca mobil: alters calcium mobilization in TMEM16A HEK293 cells, counter-screen. shares compounds with ANO1 block. TMEM16A/YFP HEK293, Fluo4 calcium mobilization. calcium response (% of ionomycin), % at 10 µM. 2,300 tested, 2% active;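 active = duplicate-averaged calcium signal over 20% of the ionomycin maximum, relative to buffer baseline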;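 also: each well's signal is peak minus trough fluorescence divided by its pre-addition baseline; 0% = buffer wells and 100% = ionomycin wells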
# YFP-HEK293 quench: counter-screen for TMEM16A inhibitors: effect in parental YFP-HEK293 cells | YFP ratio F(max-min)/F0 at 10 µM | 2,300 tested, under 10 active | iodide YFP quench, ionomycin | AID 652233 | shares compounds with ANO1 block;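 active = yellow fluorescent protein signal ratio exceeding the buffer control mean by over 5 SD of those controls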;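 also: ratio is mean of duplicate wells from kinetic YFP trace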
# ClC-1 rat inh: rat ClC-1 inhibition, TMEM16A specificity screen. AID 652236. CHO ClC-1-YFP, iodide influx fluorescence quench; iodide control reads 0, buffer control 100. 2,300 tested, under 10 active. ratio percent, % at 10 µM. shares compounds with ANO1 block;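 active = duplicate-mean ratio percent above the mean of iodide-only control wells, which defines zero, plus 5 of their SD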;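 also: higher percent means stronger block of ClC-1 iodide influx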
# * = called active by the depositor; i = inactive; nt = not tested or not shown.
SMILES,CHT allo act,TMEM16A act,ANO1 block,CHT block,CHT inh conf,HEK293 CHT ctr,others
c1ccc2c(N3CCCCC3)nc(N3CCCCC3)nc2c1,i,i,i,i,nt,nt,
CCCCNS(=O)(=O)c1ccc(NC(=O)c2c(-c3ccccc3Cl)noc2C)cc1,i,i,i,-4.99*,54.0%*,i,
COc1cccc(Nc2nc(CC(C)=O)ns2)c1,i,i,i,i,nt,nt,
CCCCCCNC(=O)c1cccc(-c2ccc(C)c3ccccc23)n1,i,i,i,-12.4*,i,i,
CCn1c(SCC(=O)NCC(=O)Nc2ccc(F)cc2)nnc1-c1cccs1,i,i,i,-6.02*,i,i,
c1ccc(CNc2cnccn2)cc1,i,i,i,i,nt,nt,
CCn1c(SCC(=O)c2ccccc2)nnc1-c1cccs1,i,i,i,-6.65*,68.3%*,i,
CCN(CCn1cccn1)C(=O)c1cc(COc2c(F)cccc2F)on1,i,i,i,-5.52*,i,i,
Cc1ccc(SCC2=NN(c3nc(C)cc(C)n3)C(=O)C2)cc1,i,i,i,-6.46*,23.4%*,i,
CC(=O)Nc1ccc(S(=O)(=O)N2CCC(C(=O)NCCC(=O)NCc3ccncc3)CC2)cc1,i,i,i,i,nt,nt,
Cc1ccc(S(=O)(=O)N2CCCCC2)cc1NC(=O)CSc1nncn1-c1ccccc1,i,i,i,-6.14*,40.8%*,i,
CC(=O)SC(C[N+](=O)[O-])c1cn(C(C)=O)c2ccccc12 (stereo not given),i,i,i,-5.52*,66.5%*,i,
CCc1c(C)nc2ncnn2c1N1CCN(S(=O)(=O)c2ccc(OC)cc2)CC1,i,i,i,-6.27*,50.4%*,i,
Cc1c(NC(=S)NC(=O)c2ccc(-c3ccc(Cl)cc3)o2)cccc1C(=O)O,i,i,i,-8.85*,55.1%*,i,
Cc1c(N2C(=O)/C(=C/c3ccccc3)SC2=S)c(=O)n(-c2ccccc2)n1C,i,i,i,i,nt,nt,
Cn1cnnc1Sc1ccc(C(=O)NCCC(c2ccccc2)c2ccccc2)cc1[N+](=O)[O-],i,i,i,-10.3*,31.6%*,i,
CC(C)N(Cc1ccccc1)C(=O)CN1C(=O)NC2(CCOc3ccccc32)C1=O (stereo not given),nt,i,nt,nt,nt,nt,
Cc1ccc(C)c(N2CCN(S(=O)(=O)c3ccc4c(c3)CC(C)N4C(=O)C3CC3)CC2)c1 (stereo not given),i,i,i,i,nt,nt,TMEM16A reconf=i;HEK293 Ca mobil=i;YFP-HEK293 quench=-1.15;ClC-1 rat inh=-15.0
COc1ccc(OCCC(=O)OCC(=O)NC(=O)NC(C)(C)C)cc1,i,i,i,i,nt,nt,TMEM16A reconf=i;HEK293 Ca mobil=i;YFP-HEK293 quench=-1.15;ClC-1 rat inh=-11.5
COc1ccc(N(CC(=O)Nc2ccc(C)cc2)S(=O)(=O)c2c(C)noc2C)cc1,i,i,i,i,nt,nt,
Cc1cc(C)c(NC(=O)Cn2nc(-c3ccccc3)nc2-c2ccccc2)c(C)c1,i,i,i,i,nt,nt,
CC(C)CN1CCC(Oc2cccc(C(=O)NCCc3ccccc3)c2)CC1,i,i,i,-11.8*,21.0%*,i,
CCn1cc(C(=O)NCCCN2CCCC(C)C2)c(=O)c2cc(S(=O)(=O)N(C)C3CCCCC3)ccc21 (stereo not given),i,i,i,-7.52*,25.3%*,2.68*,
CCN1CCN(C(=O)CCc2nc3ccccc3n2-c2ccccc2)CC1,i,i,i,-6.08*,40.0%*,i,
COc1ccc(N2Nc3n[nH]c(N)c3N2)cc1,i,i,i,i,nt,nt,TMEM16A reconf=i;HEK293 Ca mobil=i;YFP-HEK293 quench=-1.07;ClC-1 rat inh=-4.5
SMILES,CHT allo act,TMEM16A act,ANO1 block,CHT block,CHT inh conf,HEK293 CHT ctr,others
COC(=O)c1ccc(N2CCN(c3ccccc3)CC2)nc1,i,i,i,i,nt,nt,
O=c1[nH]cc(N=Cc2cc([N+](=O)[O-])ccc2O)c(=O)[nH]1,i,nt,i,i,nt,nt,
COc1ccc(N=c2sc3ccccc3n2C)cc1,i,i,i,i,nt,nt,
CC(=O)NC(Cc1cccc(F)c1)C(=O)NC1CCN(C(=O)c2cccc(C)c2)CC1 (stereo not given),i,i,i,-7.81*,i,i,
CC(NC(=O)CN(c1cccc(C(F)(F)F)c1)S(=O)(=O)c1ccc(Cl)c([N+](=O)[O-])c1)c1ccccc1 (stereo not given),i,i,i,-6.17*,i,i,
Cc1nn(-c2ccccc2)c2nc(C(F)F)cc(C(F)F)c12,nt,i,nt,nt,nt,nt,
Cc1cc(C)c(NC(=O)CNC(=O)COC(=O)/C=C/c2cccs2)c(C)c1,i,i,i,i,nt,nt,
O=C(O)c1ccc(/C=C2\COc3ccccc3C2=O)cc1,i,i,i,-6.76*,33.4%*,i,
Cc1ccc(S(=O)(=O)N2CCCCC2C(=O)N2CCN(Cc3ccccc3)CC2)cc1 (stereo not given),i,i,i,-7.86*,36.7%*,-8.61*,
COc1ccc2c(c1)[C@H]1[C@H](CO2)[C@H](c2ccccc2)[C@]2(C)C(=O)N(CC3CCCO3)CC(=O)N12 (stereo not given in full),nt,i,nt,nt,nt,nt,
O=C(NNC1=C(C(=O)C(F)(F)F)CCC1)c1ccc(Cl)cc1,i,i,25*,-5.05*,40.1%*,i,TMEM16A reconf=23.5%*;HEK293 Ca mobil=i;YFP-HEK293 quench=-0.875;ClC-1 rat inh=-12.5
CC(=O)C1=C(O)C(=O)N(Cc2ccccc2)C1c1ccccc1F (stereo not given),i,i,i,-8.36*,i,i,
N=C(N)SCc1ccccn1,i,i,i,-5.94*,33.4%*,i,
N#Cc1ccc(CN2CCN(C(=O)c3cc(C4CC4)nn3-c3ccccc3)CC2)cc1,nt,i,nt,nt,nt,nt,
CNCCNC[C@H](Cc1cccc2ccccc12)NCCc1ccccc1,nt,i,nt,nt,nt,nt,
O=C(CSc1nnc(-c2ccco2)n1Cc1ccco1)NCc1cccs1,i,i,i,-5.28*,66.9%*,i,
CC1(C)c2cc(Cl)ccc2-n2c1cc(O)c(-c1ccccc1)c2=O,i,i,i,-6.04*,44.3%*,i,
O=C(N/N=C/c1cccc(Oc2ccccc2)c1)c1cccc(Br)c1,i,i,i,i,nt,nt,
